The list is not random: actives were taken first. Their share in the collection is about 3.2%.
EWS-Fli block – EWS/Fli transcriptional activity inhibition; A673 NR0B1-luciferase reporter, viability-normalised; inhibition, % at 12.6 µM; hit rate 0.67% among 350,000;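 active means mean inhibition of at least 50% after viability correction, with every replicate also passing that limit; inconclusive means mean reaches 50% but only one of two replicates passes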;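 further: firefly luciferase signal divided by Alamar Blue viability fluorescence both relative to DMSO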
TROY signal inh – inhibitors of TROY-dependent NF-kB signaling. Q293 LMP1-TROYcd NF-kB luciferase reporter, 4 h. inhibition, % at 10 µM. hit rate 0.98% among 360,000;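 active means compounds whose plate-normalised and pattern-corrected inhibition of the luciferase reporter signal at the single screening dose is 50% or more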
TWEAK Fn14 block – inhibitors of TWEAK-Fn14 interaction signaling; TWEAK-stimulated Fn14 reporter cells, luciferase luminescence, 8 h; inhibition, % at 10 µM; hit rate 2% among 360,000; AID 1159606; in the data active means inhibition above about 50%
EBV LMP1 NFkB – inhibitors of Epstein-Barr LMP1-induced NF-kappaB reporter. LMP1-induced NF-kappaB luciferase reporter cells, luminescence. AID 504558. hit rate 0.69% among 350,000. inhibition, % at 12.5 µM; in the data active means inhibition above about 41%; inconclusive means no clear call, values can overlap the other calls
PAX8 inh HTS – inhibitors of PAX8 transcriptional activity in RMG-I cells. RMG-I TPO-luciferase reporter, SteadyGlo, 24 h. inhibition, % at 12.6 µM. hit rate 1.2% among 360,000. AID 652154;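 active means mean replicate inhibition at least 60% with every replicate also reaching 60%; inconclusive means only one of the two criteria is met; inactive means mean below 60% and not all replicates reaching 60%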;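 further: luciferase light reporting Pax8 driven TPO promoter activity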
LGR2 antag – Drosophila LGR2 receptor signaling inhibition; hit rate 0.35% among 380,000; HEK293 LGR2, CRE-luciferase, bursicon-stimulated, 4 h; inhibition, % at 9.99 µM;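 active means drop in luminescence signal, shown as inhibition above about 50% in the replicate tests, limit read from the data, passing the limit was not always enough; inconclusive means probably only some replicates passing the limit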;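 further: agonist challenge used bursicon conditioned medium at about half maximal strength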
Hits are given with their value; - = inactive; ? = inconclusive; . = not tested or not shown.

SMILES | EWS-Fli block | TROY signal inh | TWEAK Fn14 block | EBV LMP1 NFkB | PAX8 inh HTS | LGR2 antag
CCn1cc(C(=O)NCc2cccc(C(F)(F)F)c2)c(=O)c2ccc(C)nc21 | - | - | - | - | - | -
C[C@@H]1CCCCO[C@@H](CN(C)Cc2ccc(C(F)(F)F)cc2)[C@H](C)CN([C@H](C)CO)C(=O)c2cc(NC(=O)CCCN(C)C)ccc2O1 | - | . | . | . | . | -
O=c1oc2ccccc2cc1-c1ccccc1 | - | - | - | - | - | -
O=c1oc2ccccc2cc1-c1cn2ccccc2n1 | 85.3 | 71.0 | 97.2 | 68.1 | 71.5 | 71.5
COc1cccc(-c2ccc([C@H]3[C@@H](CO)N4C(=O)CN(C(=O)c5ccncc5)C[C@H]34)cc2)c1 | . | . | . | . | . | -
O=C(COc1ccccc1C(=O)NCc1ccccc1)Nc1ccccc1 | - | - | - | - | - | -
CS(=O)(=O)Nc1ccc2c(c1)[C@H]1C[C@H](CC(=O)NCCc3ccccc3)O[C@@H](CO)[C@H]1O2 | - | . | . | . | - | -
O=C(O)CCCNS(=O)(=O)c1ccccc1 | . | - | 62.5 | - | - | .
CN(Cc1ccccc1)C1=CC(=[N+]2CCCCC2)CC(C)(C)C1 | - | - | - | 44 | 74 | -
C[C@@H]1CN([C@@H](C)CO)C(=O)c2cc(C#CC(C)(C)O)cnc2O[C@@H]1CN(C)C(=O)CN(C)C | - | . | . | . | . | -
N#Cc1sc2nccc(Nc3ccccc3)c2c1N | - | - | 80 | . | - | .
CCOc1cccc(C(=O)Nc2ccc3ccccc3c2)c1 | - | - | 52 | - | - | 66
C/C=C/c1ccc([C@H]2[C@@H](CO)N(C(C)=O)[C@@H]2CN(CCC)C(=O)C2CCC2)cc1 | . | . | . | . | . | -
COCC(=O)N(C)C[C@@H]1Oc2ncc(-c3cccc(OC)c3)cc2C(=O)N([C@H](C)CO)C[C@H]1C | - | . | . | . | . | -
CCOc1ccc(-c2nc(-c3cccnc3)no2)cc1 | . | - | 67 | - | . | .
Cc1nc(/C=C/c2ccccc2)[nH]c(=O)c1-c1ccccc1 | . | - | 64 | - | . | -
C[C@@H]1CN([C@H](C)CO)C(=O)c2cc(NC(=O)Nc3ccc(F)cc3)ccc2O[C@@H](C)CCCCO[C@@H]1CN(C)Cc1ccc(C(F)(F)F)cc1 | - | . | . | . | 93 | -
O=C(Nc1cccc(O)c1)c1noc2c1CCc1ccccc1-2 | . | - | 72 | - | . | .
CC1CCN(Cc2c(C(=O)N/N=C/c3cc(Cl)ccc3O)nnn2-c2nonc2N)CC1 | - | - | - | - | - | -
CCCC(=O)Nc1ccc2c(c1)C(=O)N(C)C[C@@H](OC)[C@H](C)CN(S(=O)(=O)c1cn(C)cn1)[C@@H](C)CO2 | - | . | . | . | - | -
COc1cccc(NC(=O)c2ccc3c(c2)OCCO3)c1 | ? | - | 57.0 | - | - | -
CN(C)c1ccc(N=Nc2ccc3ncccc3c2)cc1 | - | - | 52 | - | - | 62
N#Cc1ccc(-c2ccc(C3[C@@H]4CN(C(=O)C5CC5)C[C@H]3N4)cc2)cc1 (some centres not stated) | - | . | . | . | 98.4 | 90.3
O=S(=O)(Nc1ccc(-n2cccc2)cc1)c1ccc(F)cc1 | - | - | - | - | - | -
O=C(C[C@@H]1CC[C@@H]2[C@H](COC[C@@H](O)CN2Cc2ccc(Oc3ccccc3)cc2)O1)N1CCc2ccccc2C1 | - | . | . | . | - | -
SMILES | EWS-Fli block | TROY signal inh | TWEAK Fn14 block | EBV LMP1 NFkB | PAX8 inh HTS | LGR2 antag
COC(=O)CSc1nc(N2CCCCC2)c2c(c1C#N)CCCC2 | . | - | 91.4 | - | - | .
Cc1cccc(N2CCN(C(=O)c3[nH]c(C(F)(F)F)nc3-c3ccccc3)CC2)c1C | - | - | - | . | 77 | .
CN1C(=O)c2cc(NC(=O)c3ccc(F)c(F)c3)ccc2OC[C@H]2O[C@H](CC(=O)O)CC[C@@H]21 | - | . | . | . | - | -
O=C(C[C@H]1CC[C@H]2[C@@H](COC[C@@H](O)CN2Cc2ccc(F)cc2)O1)NCc1ccccc1Cl | - | . | . | . | 79 | -
Oc1ccccc1C=NN=Cc1c(O)ccc2ccccc12 | - | - | - | 93 | - | .
C[C@H]1CN([C@@H](C)CO)C(=O)c2cc(NS(C)(=O)=O)ccc2O[C@H]1CN(C)Cc1ccc(C(=O)Nc2ccccc2N)cc1 | - | . | . | . | . | -
COc1ccc(NC(=O)c2ccc(Cl)nc2)cc1S(=O)(=O)N1CCOCC1 | - | - | - | - | - | -
COc1ccc(C(=O)N(C)C(C)c2nccs2)cc1OC1CCN(C(C)=O)CC1 (configuration not stated) | - | - | - | - | - | -
COc1ccccc1NC(=O)N[C@@H]1CC[C@H](CCn2cc(-c3ccccc3OC)nn2)O[C@@H]1CO | - | . | . | . | - | -
COCC(=O)OC1CCn2c1nc1c2C(=O)C(C)=C(NC(C)=O)C1=O (configuration not stated) | - | 54 | 101 | 87 | 115 | 86
COc1ccc(C2=Nn3c(nnc3-c3ccccc3)SC2)cc1OC | . | - | - | - | . | -
O=[N+]([O-])c1ccc(O)c(-c2cc(C(F)(F)F)nc(-c3ccccc3)n2)c1 | - | - | 75 | - | 107 | -
O=C(Nc1ccc2c(c1)OCCO2)c1coc2ccccc2c1=O | . | 85 | 87 | - | - | -
OC[C@@H]1[C@@H](c2ccc(C#CC3(O)CCCC3)cc2)[C@H]2CN(Cc3cccnc3)CCCCN12 | - | . | . | . | - | -
O=C(CCn1cccn1)Nc1ccc2c(c1)OCCO2 | . | 62 | 78 | - | - | -
O=C(O)c1cccc(-c2nc3ccccc3[nH]2)c1 | - | - | - | - | - | 94
N#Cc1cnn(CC2CCCCC2)c1N | . | . | 61 | - | . | .
COC(=O)C1=C(C)N(Cc2ccccc2C(F)(F)F)C(=NCc2ccc(C(F)(F)F)cc2)NC1c1ccc(C(F)(F)F)cc1 (configuration not stated) | - | . | . | . | - | -
O=c1cc(C2CCCCC2)[nH]c(=O)[nH]1 | - | - | - | 52 | - | -
O=C(C[C@H]1CC[C@H]2[C@@H](COC[C@H](O)CN2C(=O)Nc2ccccc2)O1)NCCc1ccncc1 | - | . | . | . | - | -
Brc1cc2c(cc1/C=N/Nc1nc3ccccc3s1)OCO2 | . | 79 | 57 | - | . | -
C/C(=N/NC(=O)c1ccccn1)c1ccncc1 | - | - | - | - | - | -
C[C@@H]1CN([C@H](C)CO)C(=O)c2ccccc2-c2ccccc2CO[C@H]1CN(C)C(=O)Nc1ccc2c(c1)OCO2 | - | . | . | . | - | -
c1ccc2c3c([nH]c2c1)C(C1CCCCC1)N(Cc1ncc[nH]1)CC3 (configuration not stated) | . | - | - | 72.9 | - | -
O=[N+]([O-])c1cccc(-c2csc(N/N=C/c3cccc(O)c3)n2)c1 | - | 51 | 58 | - | - | -

High-throughput results deposited in PubChem BioAssay by several laboratories.
